Assay results: the supplement of paper PMC6718421

What follows are compounds tested on Caenorhabditis elegans N2 (wild type) (assay: animals with crystals or spheres in anterior pharynx; higher = more object (crystal/sphere) accumulation). Settings: 30 µM; 48 h; genotype: wild type N2; stage: L1 start.
Procedure: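 Synchronized wild-type (N2) C. elegans L1 larvae (50 per well) were incubated in liquid NGM with E. coli HB101 and 30 uM of each wactive for 48 h. Live worms were scored by DIC and polarized-light microscopy for birefringent crystals or non-birefringent spheres in the anterior pharynx. At least 3 biological replicates were run with at least 20 worms each; the value is the mean % of animals carrying objects.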

| SMILES | animals |
| --- | --- |
| CCOc1ccc(/C=C/[N+](=O)[O-])cc1 [wact-385] | 0% |
| Fc1ccc(N2CCN(Cc3cccc(Br)c3)CC2)cc1 [wact-30] | 0% |
